What all share (conditions): mRNA level, 48 h; actives raise or lower the signal
Read-out in assay [1]: Early growth response protein 1 (EGR1) transcription factor, EGR1 (gene 1958)
The assay can be described thus: LTEA_HepaRG_EGR1: Life Technologies and Expression Analysis (LTEA) Assay for Early growth response protein 1 (EGR1) transcription factor using HepaRG (AID 2283490). A digest of the protocol:
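Read-out is EGR1 mRNA level by qRT-PCR, normalized to three housekeeping genes and analysed for gain or loss of signal against 0.5% DMSO. Source cells: human HepaRG, treated 48 h at up to 100 uM in half-log dilutions.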

Read-out in assay [2]: Ezrin (EZR), EZR (gene 7430)
The experiment in a line: LTEA_HepaRG_EZR: Life Technologies and Expression Analysis (LTEA) Assay for Ezrin (EZR) using HepaRG (AID 2283491). A digest of the protocol: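 HepaRG, 48 h chemical exposure, 8-pt half-log series from 100 uM, 0.5% DMSO vehicle, duplicates. Read-out: EZR mRNA by TaqMan qRT-PCR (Fluidigm array), housekeeping-normalized; bidirectional curve fit vs DMSO baseline.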

Read-out in assay [3]: Cytochrome P450 3A7 (Homo sapiens) (UniProt P24462)
The experiment in a line: LTEA_HepaRG_CYP3A7: Life Technologies and Expression Analysis (LTEA) Assay for CYP3A7 using HepaRG (AID 2283492). A digest of the protocol: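 Differentiated HepaRG cells in serum-free induction medium exposed 48 h in duplicate to 8-point half-log series from 100 uM top in 0.5% DMSO. CYP3A7 mRNA by qRT-PCR, normalized to ACTB/GAPDH/POLR2A, bidirectional fit versus DMSO.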

Read-out in the next assay: CYP3A5 (gene 1577)
The experiment in a line: LTEA_HepaRG_CYP3A5: Life Technologies and Expression Analysis (LTEA) Assay for CYP3A5 using HepaRG (AID 2283493). A digest of the protocol: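 HepaRG plated 48 h, switched to serum-free induction medium, chemicals added 48 h (max 100 uM, half-log, 0.5% DMSO). RNA isolated; CYP3A5 by TaqMan qRT-PCR. Gain/loss vs DMSO.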

Read-out in assay [4]: Fatty Acid-Binding Protein 1 (FABP1), FABP1 (gene 2168)
The assay can be described thus: LTEA_HepaRG_FABP1: Life Technologies and Expression Analysis (LTEA) Assay for Fatty Acid-Binding Protein 1 (FABP1) using HepaRG (AID 2283494). The gist of the method:
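HepaRG, 48 h post-plating switched to serum-free induction medium, then dosed 48 h (duplicate, 8 pts, ≤100 uM, 0.5% DMSO). RNA → Fluidigm TaqMan qRT-PCR, FABP1 normed to ACTB/GAPDH/POLR2A. Bidirectional curve fit vs DMSO.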

Read-out in assay [5]: Cytochrome P450 4A22 (Homo sapiens) (UniProt Q5TCH4)
The experiment in a line: LTEA_HepaRG_CYP4A22: Life Technologies and Expression Analysis (LTEA) Assay for Cytochrome P450 4A22 (CYP4A22) using HepaRG (AID 2283495). The gist of the method: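 Differentiated HepaRG cells in serum-free induction medium exposed 48 h in duplicate to eight half-log concentrations up to 100 uM in 0.5% DMSO. CYP4A22 mRNA quantified by TaqMan qRT-PCR, normalized to ACTB, GAPDH and POLR2A; bidirectional fit versus DMSO.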

Read-out in assay [6]: Cytochrome P450 7A1 (Homo sapiens) (UniProt P22680)
The assay can be described thus: LTEA_HepaRG_CYP7A1: Life Technologies and Expression Analysis (LTEA) Assay for Cytochrome P450 7A1 (CYP7A1) using HepaRG (AID 2283496). The gist of the method:
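HepaRG cells plated 48 h, then switched to serum-free induction medium and exposed in duplicate for 48 h to 8-point half-log series from 100 uM in 0.5% DMSO. CYP7A1 mRNA by qRT-PCR (TaqMan), normalized to ACTB/GAPDH/POLR2A; bidirectional fit versus DMSO.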

Read-out in assay [7]: Glutathione S-Transferase (GSTA2), GSTA2 (gene 2939)
The assay can be described thus: LTEA_HepaRG_GSTA2: Life Technologies and Expression Analysis (LTEA) Assay for Glutathione S-Transferase (GSTA2) using HepaRG (AID 2283497). A digest of the protocol: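 HepaRG, 48 h dosing, 8-pt half-log CRC from 100 uM, 0.5% DMSO vehicle, n=2; RNA → Fluidigm TaqMan qRT-PCR; GSTA2 vs ACTB/GAPDH/POLR2A; gain/loss fit vs DMSO.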

Read-out in assay [8]: Glutamate-cysteine ligase catalytic (GCLC), GCLC (gene 2729)
The assay can be described thus: LTEA_HepaRG_GCLC: Life Technologies and Expression Analysis (LTEA) Assay for Glutamate-cysteine ligase catalytic (GCLC) using HepaRG (AID 2283498). The gist of the method: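 Read-out is GCLC transcript level by Fluidigm-based TaqMan qRT-PCR, normalized to three housekeeping genes and fitted in both directions relative to 0.5% DMSO. Human HepaRG cells received chemicals for 48 h, up to 100 uM.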

Read-out in assay [9]: growth arrest and DNA damage 45 (GADD45G), GADD45G (gene 10912)
The experiment in a line: LTEA_HepaRG_GADD45G: Life Technologies and Expression Analysis (LTEA) Assay for growth arrest and DNA damage 45 (GADD45G) using HepaRG (AID 2283499). The gist of the method:
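Differentiated human HepaRG cells, 48 h post-plating, exposed 48 h in serum-free induction medium to 8 half-log concentrations (top 100 uM, 0.5% DMSO) in duplicate. GADD45G mRNA measured by Fluidigm TaqMan qRT-PCR, normalized to ACTB, GAPDH, POLR2A; bidirectional fit versus DMSO.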

Read-out in assay [10]: Glutamate-cysteine ligase regulatory (GCLM), GCLM (gene 2730)
The assay can be described thus: LTEA_HepaRG_GCLM: Life Technologies and Expression Analysis (LTEA) Assay for Glutamate-cysteine ligase regulatory (GCLM) using HepaRG (AID 2283500). A digest of the protocol: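 Cells were plated, cultured 48 h, switched to serum-free induction medium, then dosed in duplicate for 48 h at eight half-log concentrations up to 100 uM. RNA was then profiled by qRT-PCR; gain or loss versus DMSO was fitted.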

Read-out in assay [11]: Glutathione S-transferase M3 (GSTM3), GSTM3 (gene 2947)
The assay can be described thus: LTEA_HepaRG_GSTM3: Life Technologies and Expression Analysis (LTEA) Assay for Glutathione S-transferase M3 (GSTM3) using HepaRG (AID 2283501). A digest of the protocol: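 Differentiated human HepaRG cells were exposed in duplicate for 48 h in serum-free induction medium, 8 points from 100 uM top in half-log steps, 0.5% DMSO. GSTM3 mRNA was measured by TaqMan qRT-PCR, normalized to ACTB, GAPDH and POLR2A; bidirectional fit versus DMSO.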

Read-out in assay [12]: Heat shock 70 kDa protein 1 (HSPA1A), gene 3303
The experiment in a line: LTEA_HepaRG_HSPA1A: Life Technologies and Expression Analysis (LTEA) Assay for Heat shock 70 kDa protein 1 (HSPA1A) using HepaRG (AID 2283502). The gist of the method: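 Readout is HSPA1A transcript level by microfluidic qRT-PCR, normalized to three housekeeping genes and analysed for gain or loss of signal relative to 0.5% DMSO. Human HepaRG cultures received test chemicals for 48 h at up to 100 uM.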

Read-out in assay [13]: Hypoxia-inducible factor 1-alpha (Homo sapiens) (UniProt Q16665)
The experiment in a line: LTEA_HepaRG_HIF1A: Life Technologies and Expression Analysis (LTEA) Assay for Hypoxia-inducible factor 1 (HIF1A) Trancription factor using HepaRG (AID 2283503). The gist of the method: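 Differentiated HepaRG cells in serum-free induction medium exposed 48 h, in duplicate, to 8-point half-log series from 100 uM in 0.5% DMSO. HIF1A mRNA measured by TaqMan qRT-PCR, normalized to ACTB/GAPDH/POLR2A, fitted bidirectionally versus DMSO.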

Read-out in assay [14]: 3-Hydroxy-3-Methylglutaryl-CoA Synthase 2 (HMGCS2), HMGCS2 (gene 3158)
The experiment in a line: LTEA_HepaRG_HMGCS2: Life Technologies and Expression Analysis (LTEA) Assay for 3-Hydroxy-3-Methylglutaryl-CoA Synthase 2 (HMGCS2) using HepaRG (AID 2283504). A digest of the protocol: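 Human HepaRG cells in serum-free induction medium were exposed in duplicate for 48 h to 8-point half-log series from 100 uM top in 0.5% DMSO. HMGCS2 mRNA measured by TaqMan qRT-PCR, normalised to ACTB, GAPDH, POLR2A; bidirectional fit versus DMSO.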

Read-out in the next assay: HGF (gene 3082)
The assay can be described thus: LTEA_HepaRG_HGF: Life Technologies and Expression Analysis (LTEA) Assay for Hepatocyte Growth Facto (HGF) using HepaRG (AID 2283505). A digest of the protocol:
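Differentiated HepaRG cells in serum-free induction medium exposed 48 h in duplicate, 8 half-log concentrations from 100 uM in 0.5% DMSO. HGF mRNA by qRT-PCR, normalised to ACTB, GAPDH, POLR2A; bidirectional fitting.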

Read-out in assay [15]: Insulin Like Growth Factor 1 (IGF1), IGF1 (gene 3479)
The experiment in a line: LTEA_HepaRG_IGF1: Life Technologies and Expression Analysis (LTEA) Assay for Insulin Like Growth Factor 1 (IGF1) using HepaRG (AID 2283506). A digest of the protocol:
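HepaRG, plated 48 h, then switched to serum-free induction media; test chemical 8-pt half-log from 100 uM (0.5% DMSO), duplicate, 48 h. Lysis in RLT, TaqMan qRT-PCR, norm. ACTB/GAPDH/POLR2A. Bidirectional fit vs DMSO.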

Read-out in assay [16]: Intercellular Adhesion Molecule 1 (ICAM1), ICAM1 (gene 3383)
The assay can be described thus: LTEA_HepaRG_ICAM1: Life Technologies and Expression Analysis (LTEA) Assay for Intercellular Adhesion Molecule 1 (ICAM1) using HepaRG (AID 2283507). The gist of the method:
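Differentiated human HepaRG cells in serum-free induction medium exposed 48 h in duplicate to 8 half-log concentrations (top 100 uM, 0.5% DMSO). ICAM1 mRNA quantified by TaqMan qRT-PCR, normalized to ACTB, GAPDH and POLR2A; bidirectional fitting versus DMSO.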

Read-out in assay [17]: Insulin-like growth factor-binding protein 1 (IGFBP1), IGFBP1 (gene 3484)
The assay can be described thus: LTEA_HepaRG_IGFBP1: Life Technologies and Expression Analysis (LTEA) Assay for Insulin-like growth factor-binding protein 1 (IGFBP1) using HepaRG (AID 2283508). The gist of the method:
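HepaRG cells, plated 48 h then switched to serum-free induction medium, exposed in duplicate for 48 h to 8-point half-log series from 100 uM in 0.5% DMSO. mRNA measured by qRT-PCR, normalized to ACTB/GAPDH/POLR2A; bidirectional fit versus DMSO.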

Read-out in assay [18]: Interleukin 6 (IL6), IL6 (gene 3569)
The assay can be described thus: LTEA_HepaRG_IL6: Life Technologies and Expression Analysis (LTEA) Assay for Interleukin 6 (IL6) using HepaRG (AID 2283509). The gist of the method:
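HepaRG, ~100,000 cells/well, 48 h pre-culture; serum-free induction medium; cmpd 8-pt half-log from 100 uM, 0.5% DMSO, duplicate, 48 h. Lysis in RLT, TaqMan qRT-PCR; gain or loss vs DMSO.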

Active and inactive are the calls of the source. Rule for the calls: active = hit-call score of the fitted dose curve at least 0.9, where 1 is the maximum; inactive = score below 0.9.

Hypoxia-inducible factor 1-alpha (Homo sapiens), sequence (Q16665 whole entry, looked up): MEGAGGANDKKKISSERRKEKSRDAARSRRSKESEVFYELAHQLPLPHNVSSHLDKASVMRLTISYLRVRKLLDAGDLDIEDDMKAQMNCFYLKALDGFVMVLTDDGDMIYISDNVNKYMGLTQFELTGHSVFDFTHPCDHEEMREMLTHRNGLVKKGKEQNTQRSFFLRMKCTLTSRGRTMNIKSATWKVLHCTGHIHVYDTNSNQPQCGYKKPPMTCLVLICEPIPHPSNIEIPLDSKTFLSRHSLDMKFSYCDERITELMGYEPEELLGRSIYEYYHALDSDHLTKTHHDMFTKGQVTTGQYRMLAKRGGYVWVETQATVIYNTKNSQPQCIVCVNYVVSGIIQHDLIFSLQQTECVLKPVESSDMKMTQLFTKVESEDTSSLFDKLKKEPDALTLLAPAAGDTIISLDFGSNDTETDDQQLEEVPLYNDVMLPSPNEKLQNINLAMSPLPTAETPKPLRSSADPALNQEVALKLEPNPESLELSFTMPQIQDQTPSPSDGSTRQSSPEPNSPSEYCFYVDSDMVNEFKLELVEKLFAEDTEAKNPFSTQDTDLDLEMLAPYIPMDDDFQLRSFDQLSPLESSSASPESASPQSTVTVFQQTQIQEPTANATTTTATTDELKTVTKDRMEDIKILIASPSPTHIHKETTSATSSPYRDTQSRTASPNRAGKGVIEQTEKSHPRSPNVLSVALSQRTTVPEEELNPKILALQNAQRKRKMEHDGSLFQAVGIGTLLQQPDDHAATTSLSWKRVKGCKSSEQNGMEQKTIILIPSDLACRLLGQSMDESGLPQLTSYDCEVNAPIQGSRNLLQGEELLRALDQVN
Cytochrome P450 3A7 (Homo sapiens), sequence (P24462 whole entry, looked up): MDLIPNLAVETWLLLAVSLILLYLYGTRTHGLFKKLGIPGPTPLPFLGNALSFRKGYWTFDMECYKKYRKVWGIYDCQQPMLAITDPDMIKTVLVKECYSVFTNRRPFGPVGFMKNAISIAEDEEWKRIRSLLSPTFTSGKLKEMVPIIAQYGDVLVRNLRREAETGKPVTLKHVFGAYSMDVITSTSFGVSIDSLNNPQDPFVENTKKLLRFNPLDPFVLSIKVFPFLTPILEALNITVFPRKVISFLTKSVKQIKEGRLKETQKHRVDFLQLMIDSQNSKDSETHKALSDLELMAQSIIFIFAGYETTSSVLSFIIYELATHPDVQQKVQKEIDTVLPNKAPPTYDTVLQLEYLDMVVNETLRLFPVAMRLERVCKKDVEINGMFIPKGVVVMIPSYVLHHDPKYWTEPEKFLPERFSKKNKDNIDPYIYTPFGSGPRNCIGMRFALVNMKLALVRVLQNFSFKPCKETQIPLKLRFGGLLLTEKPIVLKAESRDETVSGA

With `Cc1c(COC(=O)[C@@H]2[C@H](/C=C(\Cl)C(F)(F)F)C2(C)C)cccc1-c1ccccc1`, the outcome (in assay [1]; in assay [2]; with CYP3A5 (gene 1577); in [5]; in [7]; in [8]) was inactive. For the same compound, the result in assay [9], in [10], in [11], in assay [12], in assay [13] and in [14] was inactive. Further, the result (with HGF (gene 3082); in assay [16]; in assay [17]; in assay [18]) was inactive. The AC50 is 4.87 µM (active) in assay [3], 35 µM (active) in assay [4], 14.8 µM (active) in [6] and 34.7 µM (active) in assay [15].
Regarding `N#Cc1c(Cl)cccc1Cl`, the call (in assay [1]; in assay [2]; in [3]; with CYP3A5 (gene 1577); in assay [4]; in assay [5]) was inactive. The compound was classed as inactive in [6], in [7], in assay [8], in assay [9], in [10] and in assay [11]. Moreover, the compound was called inactive (in [12]; in [13]; in [14]; in the assay with HGF (gene 3082); in assay [15]; in assay [16]). The result in assay [17] and in [18] was inactive.
Regarding `Cc1cnc(C2=NC(C)(C(C)C)C(=O)N2)c(C(=O)O)c1` (stereo not given), the compound was called inactive (in assay [1]; in [2]; in assay [3]; with CYP3A5 (gene 1577); in assay [4]; in [5]). The compound was called inactive in assay [6], in assay [7], in [8], in assay [9], in [10] and in [11]. Besides, the compound was classed as inactive (in assay [12]; in assay [13]; in assay [14]; with HGF (gene 3082); in [15]; in assay [16]). For the same compound, the call in assay [17] and in assay [18] was inactive.

The term AC50 denotes the concentration giving half of the maximal activity seen.

Values taken from PubChem BioAssay (EPA / NIEHS).
